Screens as filed in PubChem.
Hits are enriched below; roughly 2.7% of the tested compounds scored in any of these assays.
Wnt bcat act = activators of Wnt/beta-catenin signaling; Wnt/beta-catenin reporter cell assay, activator, plate reader; activation, % at 9.35 µM; 300,000 compounds, 1.2% hits; AID 743398; in the data active = activation above about 30%, passing the limit was not always enough; inconclusive = no clear call, values can overlap the other calls;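 also: 0% = neutral control wells and 100% = positive control wells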
GSIS activator = primary screen for activators of insulin secretion dependent on glucose, INS-1E cells, GLuc reporter luminescence | INS-1E GLuc reporter insulin secretion, 2-3 h | activation, % at 16.6 µM | 370,000 compounds, 0.61% hits | AID 743287;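 active = lowest replicate activation of at least 40%, so every replicate reaches that level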;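 also: 0% = median of neutral control wells and 100% = median of IBMX positive control wells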
Env fusion inh = inhibitors of HIV Env-mediated cell fusion; 360,000 compounds, 1.1% hits; inhibition, % at 12.3 µM; AID 651610; HeLa-JRFL Env/CEM21 cell fusion, luciferase;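 active = mean replicate inhibition score of at least 50 and every replicate individually at or above 50; inconclusive = only one of the two criteria met; inactive = mean below 50 and not all replicates reaching 50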;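 also: 0% = plate neutral controls and 100% = maraviroc near 300 nM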
MITF TRPM1 HTS = activators of MITF-driven TRPM1 promoter activity in SK-MEL-5 cells; AID 588334; SK-MEL-5 TRPM1-promoter luciferase, 24 h; % of positive control, neutral wells = 0; 300,000 compounds, 0.75% hits; activation, % at 12.5 µM;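 active = mean activation of at least 80% with every replicate also reaching 80%; inconclusive = mean reaches 80% but some replicate falls short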;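 also: 0% = neutral control wells and 100% = parthenolide positive control wells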
CFTR F508del cor = CFTR F508del correction in bronchial cells | CFBE cells, YFP halide quenching; stimulated with forskolin plus potentiator P3; % fluorescence drop versus neutral controls | activity (quench increase), % at 7.58 µM | 350,000 compounds, 0.36% hits;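 active = mean added fluorescence quench of at least 8% versus neutral control, with both replicates also reaching 8%; inconclusive = only one of the mean or replicate conditions met; inactive = mean below 8% and not both replicates reaching 8%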;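 also: cells transiently co-express mutant CFTR-F508del with the halide-sensitive YFP; corrector assay measuring rescue of mutant channel to the surface after 24 h compound exposure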
Active calls of the source: *; i = inactive; ? = inconclusive; . = no result shown; [ ] = dose if it differs, or a comment.

SMILES	Wnt bcat act	GSIS activator	Env fusion inh	MITF TRPM1 HTS	CFTR F508del cor
Cc1ccccc1CCNC(=O)c1ccc(Cl)c(S(=O)(=O)N2CC(C)OC(C)C2)c1 (stereo not given)	-7	-10	59*	-10	4
CCOc1cc(S(=O)(=O)n2cc(-c3ccc(F)cc3)c(N)n2)cc(OCC)c1OCC	1	-13	.	.	.
O=C(CCl)N(O)c1ccc(C=Cc2ccccc2)cc1	40*	.	-7	26	0
O=C(/C=C/c1ccco1)NC(=S)Nc1cc(-c2nc3ccccc3s2)ccc1Cl	50*	.	-23	-9	-6
COc1ccc(C)c(-n2c(=O)n(Cc3ccccc3)c(=O)c3[nH]cnc32)c1	0	63*	9	.	2
CN1CCc2c(sc(/N=C/c3c[nH]c4ccccc34)c2C#N)C1	39*	1	-43	.	2
O=C(CCCCC(=O)Nc1ccc(F)cc1F)Nc1ccc(F)cc1F	33*	.	-9	.	0
COc1ccc(Br)cc1C(=O)Nc1cc(C)cc(C)c1	-4	82*	.	-2	.
O=S(=O)(c1ccc(Cl)cc1)N1CCCN(c2nc3ccc(Cl)cc3s2)CC1	-3	-10	91*	.	3
COc1cc(SC)ccc1C(=O)Nc1ccccn1	1	33	i	15	3
Cc1noc(C)c1NC(=O)Nc1ccc2c(c1)C(=O)N([C@H](C)CO)C[C@@H](C)[C@@H](CN(C)Cc1ccccc1)OCCCC[C@H](C)O2	.	1	29[16.7 µM]	.	-2
Cc1ccc(OC(=O)COc2ccccc2C)c(-n2nc3ccccc3n2)c1	18	.	-120	60	.
CCn1c(C)nc2cc(S(=O)(=O)C(F)(F)F)ccc21	.	99*	.	9	.
CSCCC(C(=O)N1CC2(C)CC1CC(C)(C)C2)N1C(=O)c2ccccc2C1=O (stereo not given)	-4	.	34*	4	.
C[C@H](O)C#Cc1ccc2c(c1)O[C@H](CN(C)C(=O)Cc1ccccn1)[C@@H](C)CN([C@@H](C)CO)S2(=O)=O	.	6	-10[16.7 µM]	.	4
C[C@@H]1CCCCO[C@H](CN(C)S(C)(=O)=O)[C@H](C)CN([C@@H](C)CO)C(=O)c2cc(NC(=O)Nc3ccc(C(F)(F)F)cc3)ccc2O1	.	-3	.	.	.
O=C(Nc1cccc(F)c1)N1CCCCN2[C@@H](CO)[C@H](c3ccc(C#Cc4ccccc4)cc3)[C@@H]2C1	.	-5	.	.	8.9*
COc1ccc(NC(=O)N2CC[C@@H]3[C@@H](CO)N(C)c4ccc(-c5cccc(C(=O)N(C)C)c5)cc4[C@@H]32)cc1	.	-12	.	.	1
O=C1C=CCC(/C=C/c2ccccc2)O1 (stereo not given)	-10	.	.	.	15*
CC(C)c1c(O)ccc2c1CC[C@H]1C(C)(C)CCC[C@]21C	-4	.	12	8	9.0*
CC(C)(C)Nc1nc(Nc2ccc([N+](=O)[O-])cc2)nc(NC(C)(C)C)n1	-3	19	6	.	-1
CC1(C(=O)Nc2ccc(Cl)c(Cl)c2)CCN1Cc1ccccc1OC(F)F (stereo not given)	-3	-3	14	.	2
O=C1CSC(c2ccc([N+](=O)[O-])cc2)N1C1CCCCC1 (stereo not given)	0	87*	23	-8	3
CC1=C(C(=O)OCCOc2ccccc2)C(c2coc3ccccc3c2=O)C2=C(CCCC2=O)N1 (stereo not given)	-1	-41	57*	.	0
O=C(Nc1nc2ccccc2[nH]1)c1ccccc1O	42*	16	-136	?	2
SMILES	Wnt bcat act	GSIS activator	Env fusion inh	MITF TRPM1 HTS	CFTR F508del cor
COc1cccc(NC(=O)Nc2ccc3nc(C)c(C)nc3c2)c1	0	.	20	26	-3
O=[N+]([O-])c1ccc(NN=Cc2ccccc2)nc1	50*	4	-110	148*	1
Nn1c(SCc2ccccc2F)nnc1-c1cccnc1	52*	5	-9	.	-2
CCOc1ccc(-c2nnc(SCC(=O)N3CCNC3=O)o2)cc1	45*	9	-51	33	5
C[C@@H]1CN([C@H](C)CO)C(=O)c2cc(NC(=O)Nc3ccccc3)ccc2O[C@@H](C)CCCCO[C@@H]1CN(C)Cc1ccc(C(F)(F)F)cc1	.	-16	58*[16.7 µM]	.	-12
CC(C)c1ccc(OCCCN2CCC(C(O)(c3ccccc3)c3ccccc3)CC2)cc1	-27	.	79*	.	0
C[C@H](CO)N1C[C@H](C)[C@H](CN(C)Cc2ccc3c(c2)OCO3)Oc2c(NS(=O)(=O)c3ccc(Cl)cc3)cccc2C1=O	.	-17	.	.	0
Cc1cccc(C2NC(=O)c3c(sc(C)c3C)N2)c1O (stereo not given)	.	-6	.	-9	.
COc1ccc(NC(=O)N(C)C[C@H]2OCc3ccccc3-c3c(n(C)c4ccccc34)C(=O)N([C@H](C)CO)C[C@@H]2C)cc1	.	-22	.	.	-1
CC(C)Cc1ccc(C(C)C(N)=NCCc2ccccc2)cc1 (stereo not given)	-2	-27	76*	-69	7
O=C(C[C@H]1CC[C@H]2[C@@H](COC[C@@H](O)CN2Cc2ccc3c(c2)OCO3)O1)Nc1ccc(-c2ccccc2)cc1	.	3	?	.	2
O=C(CN1C(=O)CCC1=O)Nc1nc(-c2ccccn2)cs1	-1	1	1	0	-2
O=C(C[C@H]1CC[C@H]2[C@@H](COC[C@@H](O)CN2S(=O)(=O)c2ccc(Oc3ccccc3)cc2)O1)NCCN1CCCCC1	.	6	.	.	-1
Cc1ccc(-n2nnc(-c3cccnc3Cl)n2)cc1	31*	.	.	61	1
CC(C)=CC(=O)N1CCC(N2CCC(C(=O)N3CCOCC3)CC2)CC1	1	5	-7	-9	0
CN(C)S(=O)(=O)c1ccc(C(=O)OCCc2ccccc2)cc1	0	18	-1	21	-2
CC1=CC(=O)C2=C(C)CC[C@@H]3[C@H](OC(=O)[C@H]3C)[C@@H]12	-2	-6	68*	7	7
CC1(C)Cc2c(c(N3CCOCC3)nc3sc4c(NCCN)ncnc4c23)CO1	-3	52*	14	-69	2
O=C(O)CCC(=O)Nc1ccc(-c2nc3ccc(C(=O)c4ccccc4)cc3[nH]2)cc1	9	19	9	.	-1
CCOc1ccccc1C(=O)NC(C(=O)OCC(=O)NNC(=O)c1cccs1)C(C)C (stereo not given)	-1	8	-2	.	2
C[C@@H]1CN([C@H](C)CO)C(=O)c2cc(NS(=O)(=O)c3cccs3)ccc2O[C@@H](C)CCCCO[C@@H]1CN(C)C(=O)C1CCCCC1	.	-14	5[16.7 µM]	.	-1
Cc1cc(OCc2cc(C(=O)N(C)C3CCOCC3)no2)cc(C)c1Cl	30	-32	-51	63	0
COc1cccc(NC(=O)c2ccc3c(c2)CCN3S(C)(=O)=O)c1	9	17	-22	.	-3
COc1ccc(CCNc2ccc(N3C(=O)CC(C)C3=O)cc2[N+](=O)[O-])cc1OC (stereo not given)	0	-46	68*	-15	3
Cc1ccc(S(=O)(=O)N[C@H]2C=C[C@H](CC(=O)N3CCC(Cc4ccccc4)CC3)O[C@H]2CO)cc1	.	-17	76*[16.7 µM]	.	-1
O=C(N=Nc1c(O)n(Cc2ccccc2)c2ccccc12)c1cc2ccccc2cc1O	-1	5	-13	89*	.
O=C(CSc1n[nH]c(=O)n1Cc1ccco1)c1ccc2c(c1)OCCO2	15	14	-312	28	-2
COCC#Cc1ccc2c(c1)O[C@H](CN(C)Cc1ccccn1)[C@H](C)CN([C@@H](C)CO)S2(=O)=O	.	13	.	.	0
